# RGS12 GoLoco inh: RGS12 GoLoco-Gai1 interaction inhibition; P63096; Gai1:RGS12 GoLoco peptide FP, rhodamine, 10 min; Potency, µM (highest dose often 61.6 µM), without a hit: top-dose activity, negative = inhibition, hits mostly inhibitors; actives 0.44% (n = 230,000); active = well fitted inhibition curve with a large enough effect, not every such curve was filed as active; inactive = no such curve, though single readings can be large or run the other way; note: potency is the fitted concentration of half-maximal effect; nearly all actives have a fitted effect of over 30% in size
# NPSR antag: antagonists of human neuropeptide S receptor cAMP signaling. Q6W5P4. CHO-NPSR cells, cAMP TR-FRET, antagonist mode. Potency, µM (titrated, usually from 38.3 µM), for the others: at the highest dose activity change, negative = inhibition, most hits filed as inhibitors. actives 1% (n = 220,000). AID 1461; active = well fitted curve in the direction sought with a large enough effect; inconclusive = small, poorly fitted or top-dose-only effect, or another doubt; inactive = no such curve, though single readings can be large; an effect the other way counts as inactive or inconclusive; note: potency is the fitted concentration of half-maximal effect; nearly all actives have a fitted effect of over 50% in size
# Coupling enz: coupling enzyme interference in Giardia aldolase counter-screen. actives 0.67% (n = 290,000). coupling enzyme system counterscreen, AmpLite Red fluorescence. activity change, negative = inhibition, % at 58.2 µM, hits read low. AID 2472; in the data active = activity change below about -30%
#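 Counterscreen lacking aldolase: glyceraldehyde-3-phosphate coupling-enzyme reagent preincubated 10 min at RT with compound (at 57.5 uM final), then substrate/coupling system with AmpLite Red added; fluorescence read at 525/598 nm after 20 min RT.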
# Sfp PPTase inh: inhibitors of Bacillus subtilis Sfp phosphopantetheinyl transferase. Q9F4F7. Potency, µM, inactives show largest response in the series, negative = inhibition, hits mostly inhibitors. Biochemical Sfp PPTase activity, qHTS. actives 3.5% (n = 310,000); active = well fitted curve in the direction sought with a large enough effect; inconclusive = small, poorly fitted or top-dose-only effect, or another doubt; inactive = no such curve, though single readings can be large; an effect the other way counts as inactive or inconclusive;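 note: the enzyme is Sfp with the accession as filed and its product quenches rhodamine fluorescence; potency is the fitted concentration of half-maximal effect; 0% = enzyme reaction without inhibitor and -100% = no enzyme wells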
#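 Reaction rates are the 30-min fluorescence difference (ex 525, em 598 nm) in wells containing 15 nM Sfp, 5 uM rhodamine-CoA and 12.5 uM BHQ-2-YbbR at pH 7.6 with 10 mM MgCl2.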
# KDM4E inh: blocks human JMJD2E demethylase activity; B2RXH2; JMJD2E catalytic domain, FDH-coupled NADH fluorescence (FDH is formaldehyde dehydrogenase); Potency, µM (titrated, usually from 57.1 µM), for the others: at the highest dose activity change, negative = inhibition, usual class: inhibitors; actives 1.6% (n = 230,000); AID 2147;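 note: potency is the fitted concentration of half-maximal effect; 0% = wells with enzyme and -100% = buffer wells without enzyme; nearly all actives have a fitted effect of over 50% in size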
# ALDH1A1 block: ALDH1A1 (human) enzyme inhibition | P00352 | Purified ALDH1A1, NADH fluorescence, propionaldehyde substrate | Potency, µM (titrated, usually from 75.3 µM), without a hit: top-dose activity, negative = inhibition, most hits filed as inhibitors | actives 7.3% (n = 220,000);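 note: potency is the fitted concentration of half-maximal effect; plate controls were no enzyme wells and a reference inhibitor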
# Target sequence (P00352 whole entry, looked up): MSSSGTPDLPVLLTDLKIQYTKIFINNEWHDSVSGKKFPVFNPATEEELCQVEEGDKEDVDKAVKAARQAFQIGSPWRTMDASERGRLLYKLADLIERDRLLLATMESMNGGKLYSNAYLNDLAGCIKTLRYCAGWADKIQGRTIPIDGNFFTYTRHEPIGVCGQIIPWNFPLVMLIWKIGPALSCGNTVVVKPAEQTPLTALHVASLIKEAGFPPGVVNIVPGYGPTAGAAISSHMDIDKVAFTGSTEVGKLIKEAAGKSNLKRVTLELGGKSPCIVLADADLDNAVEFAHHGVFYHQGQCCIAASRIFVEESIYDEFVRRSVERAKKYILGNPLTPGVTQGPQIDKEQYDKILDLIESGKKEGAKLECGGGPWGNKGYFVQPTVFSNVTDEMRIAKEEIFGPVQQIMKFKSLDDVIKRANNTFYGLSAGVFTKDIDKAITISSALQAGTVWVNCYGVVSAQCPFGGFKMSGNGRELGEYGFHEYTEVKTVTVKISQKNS
# Numbers without * were called inactive; ? = inconclusive; nt = no result given; [ ] = dose if it differs, or a comment. Shown are actives, neighbours in structure and some others; about 8.5% of the full set was active somewhere. Unless noted, calls come from the whole dose curve; as a rule, active = well fitted inhibition curve with a large enough effect (not every such curve was filed as active); inconclusive = small, poorly fitted or top-dose-only effect, or another doubt; inactive = no such curve, though single readings can be large or run the other way. Unless noted, % is set by controls: 0 for no effect and ±100 for the full control effect.
SMILES,RGS12 GoLoco inh,NPSR antag,Coupling enz,Sfp PPTase inh,KDM4E inh,ALDH1A1 block
C=CCc1c(C)nc2c(C)cccc2c1SC(=N)N,-7%,14%,-1,56µM*,-9%,-5%
COc1ncnc2c1oc1nc(CC(C)C)c3c(c12)CC(C)(C)OC3,1%,-15%[46.1 µM],0,-5%,0%,1µM*
COc1ccc(/C=C/C(=O)NC(=S)NNC(=O)c2cnccn2)cc1,0%,4%,3,19%,7.9µM*,nt
COc1ccccc1N(C(=O)c1ccncc1)c1nc(-c2ccc([N+](=O)[O-])cc2)cs1,21%,-37%,-7,-17%,4%,11µM*
CCC(CC)c1nnc(NC(=O)c2cc(C(=O)OC)cc([N+](=O)[O-])c2)s1,10%,-28%,4,45µM*,1%,?
Cn1nnnc1SCC(=O)Nc1ccccc1-c1ccccc1,1%,-16%[46.1 µM],5,26%,0%,13µM*
CCOc1ccc(S(=O)(=O)N2CCC(C(=O)NCCc3ccc(S(N)(=O)=O)cc3)CC2)cc1,nt,nt,1,-2%,nt,nt
O=[N+]([O-])c1ccc(NCCCNS(=O)(=O)c2ccc(Cl)cc2)c(Cl)c1,-1%,-29%[46.1 µM],2,-15%,-7%,1%
CC(=O)OCn1ncc(N2CCOCC2)c(Br)c1=O,nt,nt,-2,21%,nt,nt
Cc1cc(C)n2c(SCC(=O)Nc3ncc(C(F)(F)F)cc3Cl)nnc2n1,8%,-11%[46.1 µM],-1,8%,-6%,13µM*
COC(=O)c1ccc(N2C(=O)CC(N3CCN(C(=O)c4ccco4)CC3)C2=O)cc1 (configuration not stated),5%,-13%[46.1 µM],3,6%,2%,13µM*
O=C(Cc1n[nH]c(=O)[nH]c1=O)N/N=C/c1ccccc1O,2%,-1%[46.1 µM],3,16%,14µM*,4%
C=CCN1C(=O)C(CC(=O)O)SC1=Nc1cccc([N+](=O)[O-])c1 (configuration not stated),-8%,17%,8,8%,-10%,14µM*
CCCS(=O)(=O)N1CCN=C1SCc1cccc(C)c1,1%,10%,5,13%,20%,6%
COc1ccc(-c2cn3cc(Cl)ccc3n2)cc1OC,-6%,-22%[46.1 µM],-32*,-11%,?,?
COc1ccc(C2NS(=O)(=O)OCC2C)cc1 (configuration not stated),nt,nt,0,14%,nt,nt
COc1ccc(S(=O)(=O)N2CCCCC2)cc1NC(=O)c1ccco1,nt,nt,2,6%,nt,nt
Cn1nccc1C(=O)OCC(=O)Nc1ccccc1Cl,nt,nt,0,18%,nt,nt
C/C(=N\NC(=S)NC1CCCCC1)c1c(F)cccc1F,24%,1µM*,-9,13%,-4%,?
N/C(=N\OC(=O)c1ccco1)c1ccc(Br)cc1,1%,-1%[46.1 µM],3,6%,1%,3.2µM*
CCN(Cc1ccncc1)C(=O)C1CCN(S(=O)(=O)c2cccs2)CC1,5%,-3%[46.1 µM],5,1%,-1%,-20%
CC(CSc1nnnn1-c1ccccc1)Cn1c(N2CCN(C)CC2)nc2c1c(=O)[nH]c(=O)n2C (configuration not stated),2%,-18%,5,14%,1%,20µM*
Cc1cccc(-c2noc(CNC(=O)c3ccoc3C)n2)c1,nt,nt,nt,32µM*,nt,nt
CC(C(=O)Nc1ccc(F)c(F)c1)N1CCN(C)CC1 (configuration not stated),nt,nt,-1,?,nt,nt
O=C(Oc1coc(CSc2ncccn2)cc1=O)c1cccc([N+](=O)[O-])c1,4%,30%,2,-1%,-5%,1.8µM*
SMILES,RGS12 GoLoco inh,NPSR antag,Coupling enz,Sfp PPTase inh,KDM4E inh,ALDH1A1 block
CCC(CC)C(=O)Nc1nnc(SCC(=O)N2CCN(c3ccccc3OC)CC2)s1,-2%,?,0,11%,-5%,13µM*
Cc1ccnn1CCC(=O)N1CCCC(CCC(=O)N2CCN(c3ccccn3)CC2)C1 (configuration not stated),5%,-11%,1,17%,?,?
C/C(=N\NC(=O)CCc1ccc(S(=O)(=O)N2CCOCC2)cc1)c1ccccc1Cl,9%,-12%,-1,10%,-12%,?
CC(C)C1Nc2ccc(C(=O)O)cc2C2C=CCC21 (configuration not stated),4%,7%,-5,28µM*,4%,?
C=CC(C1=CC(=O)C=CC1=O)c1ccccc1 (configuration not stated),2%,nt,-18,-34%,?,-13%
Cc1nc(CCNC(=O)CC2C(=O)NCCN2Cc2ccccc2F)sc1C (configuration not stated),-3%,45%,-8,-8%,-5%,nt
CCCCN1C(=O)Cc2c1nc(N)c1c(N)nc(N(CCC)CCC)c(C#N)c21,-5%,?,-11,2%,?,?
COc1ccc2nc(SCC(=O)N3CCN(c4ccc(F)cc4)CC3)c(C#N)cc2c1,20%,-25%[46.1 µM],0,-21%,-12%,7.9µM*
CCn1ccnc1CN1CCC(n2nccc2NC(=O)c2ccccc2OC)CC1,nt,nt,nt,3%,nt,nt
COc1cc(/C=C/c2sc3ccccc3[n+]2CCCS(=O)(=O)[O-])ccc1O,-31%,-47%,-34*,6.3µM*,-4%,?
O=C(Cc1ccc(F)cc1)N/N=C/c1ccccn1,0%,7%,0,56µM*,4%,-3%
CCOc1ccccc1N/C=C/C(=O)C(C)(C)C,-1%,-17%[46.1 µM],-3,1%,0%,-5%
O=C(O)CN1C(=O)c2cccc3c(Br)ccc1c23,nt,nt,10,18%,nt,nt
Cc1ccc(CSCCNC(=O)c2ccc(C)cc2)cc1,11%,2%,1,-3%,-12%,?
COC(=O)c1ccc2c(=O)n(-c3ccccc3)c(SCN3C(=O)c4ccccc4C3=O)nc2c1,-3%,-14%,2,-8%,7%,13µM*
Cc1cccn2c(=O)c(C=NCCO)c(NCc3ccco3)nc12,-4%,-11%[46.1 µM],0,3%,3%,-9%
O=C(COc1ccc2ccccc2c1)N/N=C/C1CC=CCC1 (configuration not stated),7%,4%,1,5%,-2%,-3%
O=C(NCC1CC1)Nc1cccs1,-9%,17%,2,45µM*,0%,nt
CCOc1ccc(C(=O)CCN2CCCCC2)cc1,-33%,13%[46.1 µM],0,-3%,3%,0.016µM*

# From PubChem
